Data published in PubChem BioAssay (Tox21).
Results filed as inconclusive are left out. Entries that show only a call come without a potency. The source made the active and inactive calls. Unless noted, calls come from the whole dose curve.

Assays:
[1] = Nuclear factor erythroid 2-related factor 2/antioxidant responsive element (Nrf2/ARE) small molecule agonists: qHTS cell viability counter screen in human keratinocytes (AID 1919968; active = well fitted curve in the direction sought with a large enough effect in the repeat runs; an effect the other way counts as inactive or inconclusive; note: nearly all actives have a fitted effect of over 55% in size; note: potency is the fitted concentration of half-maximal effect)
How it was run: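 Cytotoxicity was multiplexed with the Nrf2/ARE luciferase assay in the same wells. Stably transfected HaCaT keratinocytes were treated with test compounds for 23 h at 37 C. Cell viability was then measured by CellTiter-Fluor fluorescence.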

[2] = Nuclear factor erythroid 2-related factor 2/antioxidant responsive element (Nrf2/ARE) small molecule agonists: luciferase reporter gene qHTS assay in human keratinocytes (AID 1919969); note: nearly all actives have a fitted effect of over 35% in size; note: potency is the fitted concentration of half-maximal effect
[3] = biological target: Gonadotropin-releasing hormone receptor (Homo sapiens) (UniProt P30968); experiment: Human gonadotropin-releasing hormone receptor (GnRHR) small molecule agonists, calcium flux assay in GnRHR-HEK293 cells (AID 1920063); note: nearly all actives have a fitted effect of over 35% in size
Gonadotropin-releasing hormone receptor (Homo sapiens), sequence (P30968 whole entry, looked up): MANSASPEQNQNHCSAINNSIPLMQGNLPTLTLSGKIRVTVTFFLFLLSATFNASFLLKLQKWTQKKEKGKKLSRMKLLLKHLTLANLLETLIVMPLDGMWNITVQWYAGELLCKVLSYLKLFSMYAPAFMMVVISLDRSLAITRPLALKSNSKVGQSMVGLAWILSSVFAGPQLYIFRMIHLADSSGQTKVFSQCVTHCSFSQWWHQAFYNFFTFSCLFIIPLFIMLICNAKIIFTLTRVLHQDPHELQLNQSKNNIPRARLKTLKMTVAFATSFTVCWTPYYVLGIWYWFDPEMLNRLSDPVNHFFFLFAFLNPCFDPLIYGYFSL
How it was run: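 Agonist activity was measured as intracellular calcium flux in HEK293 cells engineered to stably express human GnRHR. After dye loading for 1 hour at 37 C, compounds in DMSO were added and fluorescence was followed for 3 minutes.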

[4] = biological target: KiSS-1 receptor (Homo sapiens) (UniProt Q969F8); experiment: Human kisspeptin (KISS1R) small molecule agonists, calcium flux assay in KISS1R-HEK293 cells (AID 1920064; active = well fitted curve in the direction sought with a large enough effect in the repeat runs; an effect the other way counts as inactive or inconclusive)
KiSS-1 receptor (Homo sapiens), sequence (Q969F8 whole entry, looked up): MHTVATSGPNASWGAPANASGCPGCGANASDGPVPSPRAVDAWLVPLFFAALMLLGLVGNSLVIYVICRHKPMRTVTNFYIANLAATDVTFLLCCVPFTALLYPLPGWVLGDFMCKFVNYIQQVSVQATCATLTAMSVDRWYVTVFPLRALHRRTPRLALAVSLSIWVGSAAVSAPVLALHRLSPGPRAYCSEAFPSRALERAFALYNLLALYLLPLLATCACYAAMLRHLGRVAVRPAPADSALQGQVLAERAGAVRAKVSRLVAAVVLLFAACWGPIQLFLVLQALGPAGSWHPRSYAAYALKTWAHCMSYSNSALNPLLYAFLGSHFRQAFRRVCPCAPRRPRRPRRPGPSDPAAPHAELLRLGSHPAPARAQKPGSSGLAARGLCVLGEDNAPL
How it was run: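 Agonist activity is monitored as intracellular calcium rise in engineered HEK293 cells carrying human KISS1R. Cells are dye-loaded for 1 h at 37 C before compound addition, and fluorescence is recorded for 3 min.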

[5] = G protein-coupled receptor (GPCR) small molecule agonists, calcium flux assay: HEK293 wild type cell line counter screen (AID 1920065)
How it was run: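 Seed cells, incubate 18 h (37 C, 5% CO2); add calcium dye, 1 h at 37 C; pin-transfer compounds, ATP control or DMSO; read fluorescence 480/540 nm each second for 3 min.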

[6] = p53 small molecule agonists, cell-based qHTS assay with human liver microsomes (AID 1963577);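 note: p53 response element beta-lactamase reporter cells with liver microsomes plus NADPH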
How it was run: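 16 h, 37 C exposure of p53RE-bla cells to compounds with human liver microsomes and NADPH (0.5 mg/mL final each); detection via LiveBLAzer mixture, 2 h dark at room temperature.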

[7] = p53 small molecule agonists, cell-based qHTS assay with rat liver microsomes (AID 1963578)
How it was run: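 With rat liver microsomes and NADPH present (0.5 mg/mL final each), p53RE-bla cells are treated with compound for 16 h at 37 C. LiveBLAzer detection mixture is then applied for 2 h at room temperature in the dark.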

[8] = p53 small molecule agonists, cell-based qHTS assay with human liver microsomes: qHTS cell viability counter screen (AID 1963579); note: nearly all actives have a fitted effect of over 45% in size; note: potency is the fitted concentration of half-maximal effect
How it was run: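 In this multiplexed counter screen, the reporter plates were subsequently treated with CellTiter-Glo so that cell viability, reflected by luminescence, could be recorded for p53RE-bla cells dosed 16 h with compounds under microsomal activation (HLM and NADPH).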

[9] = p53 small molecule agonists, cell-based qHTS assay with rat liver microsomes: qHTS cell viability counter screen (AID 1963580); note: nearly all actives have a fitted effect of over 45% in size; note: potency is the fitted concentration of half-maximal effect
How it was run: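 After the beta-lactamase ratio was read, CellTiter-Glo was added to the same wells and luminescence measured at 30 min; cells had been treated 16 h at 37 C with compounds, rat liver microsomes and NADPH (0.5 mg/mL final each).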

[10] = biological target: 5-hydroxytryptamine receptor 2A (Homo sapiens) (UniProt P28223); experiment: 5-hydroxytryptamine receptor 2A (HTR2A) small molecule antagonists, cell-based qHTS assay (AID 1963586); note: nearly all actives have a fitted effect of over 45% in size
5-hydroxytryptamine receptor 2A (Homo sapiens), sequence (P28223 whole entry, looked up): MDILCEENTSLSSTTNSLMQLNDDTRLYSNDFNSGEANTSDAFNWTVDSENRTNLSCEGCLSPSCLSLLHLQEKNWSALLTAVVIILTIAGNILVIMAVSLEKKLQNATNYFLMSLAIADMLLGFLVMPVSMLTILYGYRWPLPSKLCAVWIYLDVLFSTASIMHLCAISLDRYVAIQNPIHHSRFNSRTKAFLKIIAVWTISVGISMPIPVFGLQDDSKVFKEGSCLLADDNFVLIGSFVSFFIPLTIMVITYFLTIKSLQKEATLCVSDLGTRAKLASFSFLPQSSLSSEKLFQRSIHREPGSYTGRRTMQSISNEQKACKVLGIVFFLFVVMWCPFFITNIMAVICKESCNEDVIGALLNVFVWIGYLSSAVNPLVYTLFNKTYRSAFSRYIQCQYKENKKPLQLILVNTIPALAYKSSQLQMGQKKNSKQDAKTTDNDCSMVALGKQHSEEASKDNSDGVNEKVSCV
How it was run: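 CHO cells stably expressing human HTR2A were plated for 18 h at 37 C, then loaded with calcium dye for 1 h. Compounds were preincubated 5 min at room temperature before DOI (4 nM solution) was added. Kinetic fluorescence was read for 3 min.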

[11] = biological target: Muscarinic acetylcholine receptor M1 (Homo sapiens) (UniProt P11229); experiment: Cholinergic receptor muscarinic 1 (CHRM1) small molecule antagonists, cell-based qHTS assay (AID 1963588); note: nearly all actives have a fitted effect of over 40% in size; note: potency is the fitted concentration of half-maximal effect
Muscarinic acetylcholine receptor M1 (Homo sapiens), sequence (P11229 whole entry, looked up): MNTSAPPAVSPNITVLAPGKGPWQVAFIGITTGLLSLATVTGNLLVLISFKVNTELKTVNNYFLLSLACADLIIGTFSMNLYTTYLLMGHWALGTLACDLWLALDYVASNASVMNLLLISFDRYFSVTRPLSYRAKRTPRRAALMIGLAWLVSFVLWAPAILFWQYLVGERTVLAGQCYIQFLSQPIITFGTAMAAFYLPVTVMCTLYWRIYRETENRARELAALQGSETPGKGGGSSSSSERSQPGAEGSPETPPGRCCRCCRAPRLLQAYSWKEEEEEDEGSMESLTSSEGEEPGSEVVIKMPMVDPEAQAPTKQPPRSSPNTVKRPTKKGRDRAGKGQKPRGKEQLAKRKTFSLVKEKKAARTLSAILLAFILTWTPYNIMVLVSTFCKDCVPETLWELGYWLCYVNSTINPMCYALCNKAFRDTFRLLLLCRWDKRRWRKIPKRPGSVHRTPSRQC
How it was run: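 Compounds were tested at 15 concentrations in three independent runs. Dye-loaded CHRM1-CHO cells were exposed 5 min at room temperature before stimulation by acetylcholine added at 50nM. Intracellular calcium was read kinetically on FDSS for 3 min.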

[12] = biological target: Muscarinic acetylcholine receptor M1 (Homo sapiens) (UniProt P11229); experiment: Cholinergic receptor muscarinic 1 (CHRM1) small molecule agonists, cell-based qHTS assay (AID 1963589); note: nearly all actives have a fitted effect of over 35% in size
How it was run: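 Cells were plated and incubated 18 h at 37 C/5% CO2, loaded with calcium dye for 1 h at 37 C, then treated with compounds in DMSO. Fluorescence was recorded kinetically at 1 sec intervals.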

[13] = cAMP Responsive Elements (CRE) small molecule agonists, cell-based qHTS assay (AID 1963590)
How it was run: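 Cells carrying a CRE-driven beta-lactamase reporter (HEK 293T) are seeded, incubated overnight (18 h), and treated with test compounds for 3 h at 37 C; reporter activity is then detected with a FRET substrate after 2 h at room temperature.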

[14] = cAMP Responsive Elements (CRE) small molecule antagonists, cell-based qHTS assay (AID 1963591; active = well fitted inhibition curve with a large enough effect in the signal ratio in the repeat runs, not every such curve was filed as active; the % refers to the signal ratio)
How it was run: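 Cells (CRE-bla HEK 293T, DMEM with 10% dialyzed FBS and 25 mM HEPES) are seeded and incubated 18 h. Compounds are added with NKH477 agonist at 0.25 uM final for 3 h, then FRET substrate for 2 h.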

[15] = biological target: Beta-2 adrenergic receptor (Homo sapiens) (UniProt P07550); experiment: Adrenergic beta2 receptor (ADRB2) small molecule antagonists, cell-based qHTS assay (AID 1963592); note: series mostly up to about 92 µM; nearly all actives have a fitted effect of over 50% in size
Beta-2 adrenergic receptor (Homo sapiens), sequence (P07550 whole entry, looked up): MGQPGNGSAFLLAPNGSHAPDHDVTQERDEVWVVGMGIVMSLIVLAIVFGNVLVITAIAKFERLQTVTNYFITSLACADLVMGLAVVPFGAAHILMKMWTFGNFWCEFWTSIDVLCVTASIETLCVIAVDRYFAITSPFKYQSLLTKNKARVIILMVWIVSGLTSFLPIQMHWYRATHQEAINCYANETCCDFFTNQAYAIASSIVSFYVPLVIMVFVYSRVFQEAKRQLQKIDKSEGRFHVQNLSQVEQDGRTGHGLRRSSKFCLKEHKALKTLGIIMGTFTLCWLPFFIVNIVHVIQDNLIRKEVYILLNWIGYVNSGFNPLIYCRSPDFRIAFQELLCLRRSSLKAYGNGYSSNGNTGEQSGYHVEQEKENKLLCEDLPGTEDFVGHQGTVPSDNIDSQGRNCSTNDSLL
How it was run: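 Assay format: CHO-ADRB2 cells, 18-20hr seeding at 37C/5% CO2, then compound plus 1nM isoproterenol agonist mix for 0.5hr RT. Homogeneous time-resolved fluorescence cAMP detection after 1hr, expressed as 665/615 nm ratio.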

[16] = biological target: D(2) dopamine receptor (Homo sapiens) (UniProt P14416); experiment: Dopamine D2 receptor (DRD2) small molecule agonists, cell-based qHTS assay (AID 1963594); note: nearly all actives have a fitted effect of over 35% in size
D(2) dopamine receptor (Homo sapiens), sequence (P14416 whole entry, looked up): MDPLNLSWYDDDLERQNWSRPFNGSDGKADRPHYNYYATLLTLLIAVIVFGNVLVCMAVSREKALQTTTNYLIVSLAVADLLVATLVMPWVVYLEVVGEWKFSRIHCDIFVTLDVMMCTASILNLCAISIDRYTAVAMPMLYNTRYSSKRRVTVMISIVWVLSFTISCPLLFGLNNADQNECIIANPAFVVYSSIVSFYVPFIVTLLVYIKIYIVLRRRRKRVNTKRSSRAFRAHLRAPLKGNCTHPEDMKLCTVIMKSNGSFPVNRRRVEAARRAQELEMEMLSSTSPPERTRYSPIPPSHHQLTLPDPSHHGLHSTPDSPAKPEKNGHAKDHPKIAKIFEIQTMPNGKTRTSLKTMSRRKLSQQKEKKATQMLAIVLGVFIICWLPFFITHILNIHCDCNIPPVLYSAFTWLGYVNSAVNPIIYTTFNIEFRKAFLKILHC
How it was run: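 HEK293 cells stably expressing human DRD2, pre-treated with PDE inhibitor Ro20-1724 (0.1 mM final) and compound 10 min at room temperature, then stimulated with NKH477 (200nM […]) for 30 min. cAMP read by HTRF (665/620 nm).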

[17] = biological target: 5-hydroxytryptamine receptor 2A (Homo sapiens) (UniProt P28223); experiment: 5-hydroxytryptamine receptor 2A (HTR2A) small molecule agonists, cell-based qHTS assay (AID 1963587); note: nearly all actives have a fitted effect of over 30% in size
How it was run: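 CHO cells stably expressing human HTR2A, plated 18 h, loaded with calcium dye 1 h at 37 C. Agonist mode: compounds added and intracellular calcium fluorescence recorded kinetically for 2 min at 1 sec intervals.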

[18] = biological target: D(2) dopamine receptor (Homo sapiens) (UniProt P14416); experiment: Dopamine D2 receptor (DRD2) small molecule antagonists, cell-based qHTS assay (AID 1963595; active = well fitted inhibition curve with a large enough effect in the signal ratio in the repeat runs, with a control signal flat; the % refers to the signal ratio)
How it was run: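 DRD2-HEK293; 0.1 mM Ro20-1724; cpd 10 min RT; NKH477 200 nM + quinpirole 12 nM, 30 min RT; HTRF cAMP (cAMP-d2/anti-cAMP cryptate), 665/620 nm ratio after 1 h.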

[19] = p53 small molecule agonists, cell-based qHTS assay (AID 1963582; active = well fitted activation curve with a large enough effect in the signal ratio in the repeat runs, not every such curve was filed as active; the % refers to the signal ratio)
How it was run: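 Cells carrying a p53-responsive bla reporter are treated with test compounds for 16 h at 37 C; beta-lactamase activity is then detected with LiveBLAzer B/G FRET substrate after 2 h at room temperature.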

[20] = p53 small molecule agonists, cell-based qHTS assay: qHTS cell viability counter screen (AID 1963581); note: nearly all actives have a fitted effect of over 45% in size
How it was run: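 Viability was counter-screened in parallel with the p53 agonist reporter by measuring intracellular ATP luminescence in the same HCT-116 p53RE-bla wells after 16 h compound treatment at 37 C.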

Structure (SMILES) | Potency [1] | Potency [2] | Potency [3] | Potency [4] | Potency [5] | Potency [6] | Potency [7] | Potency [8] | Potency [9] | Potency [10] | Potency [11] | Potency [12] | Potency [13] | Potency [14] | Potency [15] | Potency [16] | Potency [17] | Potency [18] | Potency [19] | Potency [20]
CCOC(=O)CC(=O)CCl | inactive | 68.6 µM (active) | inactive | inactive | inactive | inactive | inactive | inactive | inactive | inactive | inactive | inactive | inactive | inactive | inactive | inactive |  |  |  | 
Cl/C=C\Cl | inactive | inactive | inactive | inactive | inactive | inactive | inactive | inactive | inactive | inactive | inactive | inactive | inactive | inactive | inactive | inactive | inactive | inactive |  | 
CSSC | inactive | 31 µM (active) | inactive | inactive | inactive | inactive | inactive | inactive | inactive |  | inactive | inactive |  |  | inactive | inactive | inactive | inactive | inactive | 
CC(C)CCCCCCCOC(=O)c1ccccc1C(=O)OCCCCCCCC(C)C | inactive | inactive | inactive | inactive | inactive | inactive | inactive | inactive | inactive |  | inactive | inactive |  |  | inactive | inactive | inactive | inactive | inactive | 
C[N+]1(C)[C@@H]2CC[C@H]1CC(OC(=O)C(CO)c1ccccc1)C2 (stereo not given in full) | inactive | inactive | inactive | inactive | inactive | inactive | inactive | inactive | inactive | inactive |  | inactive | inactive | inactive | inactive | inactive |  | inactive |  | 
Cc1nnc2n1-c1sc(CCc3ccc(CC(C)C)cc3)cc1C(c1ccccc1Cl)=NC2C (stereo not given) | 7.5 µM (active) | inactive | inactive | inactive | inactive | inactive | inactive | inactive | inactive |  | inactive | inactive |  |  | inactive | inactive | inactive |  |  | 
CN(CCCC(O)c1cccnc1)N=O (stereo not given) | inactive | inactive | inactive | inactive | inactive | inactive | inactive | inactive | inactive | inactive | inactive | inactive |  |  |  |  | inactive | inactive | inactive | 
CSc1nc(N=[N+]=[N-])nc(NC(C)C)n1 | inactive | inactive | inactive | inactive | inactive | inactive | inactive | inactive |  | inactive | inactive | inactive | inactive |  | inactive | inactive | inactive | inactive | inactive | inactive
Oc1cc(Cl)c(Cl)c(Cl)c1Cl | 53.2 µM (active) | 53.2 µM (active) | inactive | inactive | inactive | inactive | inactive | 17.8 µM (active) | 17.8 µM (active) | inactive |  | inactive |  |  |  | inactive | inactive | inactive |  | 
Nc1nc(N)nc(N)n1 | inactive | inactive | inactive | inactive | inactive | inactive | inactive | inactive | inactive | inactive | inactive | inactive | inactive | inactive | inactive | inactive |  | inactive | inactive | 
CCCCCCCCCCCCN(C)C | inactive | inactive | inactive | inactive | inactive | inactive | inactive | inactive |  | inactive | inactive | inactive | inactive |  | inactive | inactive | inactive | inactive | inactive | inactive
CC(C)(COCC1CO1)COCC1CO1 (stereo not given) | inactive | 68.6 µM (active) | inactive | inactive | inactive | inactive | inactive | inactive |  | inactive | inactive | inactive | inactive | inactive | inactive | inactive | inactive | inactive | inactive | inactive
Nc1n[nH]c(N)n1 | inactive | 27.8 µM (active) | inactive | inactive | inactive | inactive | inactive | inactive | inactive |  | inactive | inactive |  |  | inactive | inactive | inactive | inactive | inactive | 
Oc1c(Br)c(Br)c(Br)c(Br)c1Br | 30.8 µM (active) | inactive | inactive | inactive | inactive | inactive | inactive | 23.1 µM (active) | inactive |  | 30 µM (active) | inactive |  |  | inactive | inactive |  | inactive | inactive | 
CCCCC(=O)Cl | inactive | inactive | inactive | inactive | inactive | inactive | inactive | inactive | inactive | inactive | inactive | inactive | inactive | inactive | inactive | inactive |  | inactive | inactive | 
O=C(Cl)C(Cl)(Cl)Cl | inactive | inactive | inactive | inactive | inactive | inactive | inactive | inactive |  | inactive | inactive | inactive | inactive | inactive |  | inactive | inactive | inactive | inactive | inactive
